We go through 154 variants from a collection of fitness landscapes (doi:10.1016/j.celrep.2020.107928).

Over roughly 81,000 sequences, “one-hybrid fitness for binding parS DNA” has its median near -0.17; the highest 2% begin near 0.51. The sample as a whole holds a higher share of the highest values than the screen did.

To fix the notation:
B1: Caulobacter ParB omega fusion; a variant is named by its letters at X, in order, B8GW30 (parent)
chain: MESVVVGEPGMSEGRRGLGRGLSALLGEVDAAPAQAPGEQLGGSREAPIEILQRNPDQPRRTFREEDLEDLSNSIREKGVLQPILVRPSPDTAGEYQIVAGERAWRAAQRAGLKTVPIMVRELDDLAVLEIGIIENVQRADLNVLEEALSYKVLMEKFERTQENIAQTIGKSXSHVANXMRLLXLPDEVQSYLVSGELTAXHARAIAAAADPVALAKQIIEGGLSVRETEALARKAPNLSAGKSKGGRPPRVKDTDTQALESDLSSVLGLDVSIDHRGSTGTLTITYATLEQLDDLCNRLTRGI

In this experiment the parent is B1. As to the kind of experiment: one-hybrid fitness for binding parS DNA (scaled: cognate 1, non-cognate 0); higher = stronger binding. The settings on record: with parS DNA site. The procedure, abridged:
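In E. coli USO, a HIS3 reporter with its site placed 19 bp from the promoter was used to select Caulobacter ParB variants randomised at four specificity codons. Growth lasted 48 hours at 37°C on histidine-free M9 containing 0.1 mM IPTG and 5 mM 3-AT. Fitness was taken as the log change in variant-to-wild-type read ratio from Illumina sequencing of pre- and post-selection plasmids, rescaled between the non-cognate and cognate sites.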
Turning to QMWS, the “one-hybrid fitness for binding parS DNA” value was not above 0.2. For SDGC the value was not above 0.2.

As for MATR, the “one-hybrid fitness for binding parS DNA” value is not above 0.2.

With VQVL, the “one-hybrid fitness for binding parS DNA” value was not above 0.2.

For the variant PGTH, the “one-hybrid fitness for binding parS DNA” value was not above 0.2. As to KCMT, the “one-hybrid fitness for binding parS DNA” value is not above 0.2.

As to GHPI, the “one-hybrid fitness for binding parS DNA” value was not above 0.2.

Regarding YKKF, the “one-hybrid fitness for binding parS DNA” value is not above 0.2. In the case of RCLT, the “one-hybrid fitness for binding parS DNA” value came out at 0.966. Next, RSLT: 0.846; RMLP: not above 0.2. Next, RSLP: not above 0.2. Next, RSLH: 0.207; RILN: 0.422. On to RILT, for which the “one-hybrid fitness for binding parS DNA” value turned out to be 0.89. For RPLT the value was not above 0.2; for RDLT, not above 0.2. Next, RMLT: 0.974. For RILD the value was not above 0.2. As for RMLD, the “one-hybrid fitness for binding parS DNA” value was not above 0.2.

As to QFVS, the “one-hybrid fitness for binding parS DNA” value is not above 0.2. Next, EYRS: not above 0.2; FKLR: not above 0.2.

Turning to GPRL, the “one-hybrid fitness for binding parS DNA” value was not above 0.2. Next, HRFW: not above 0.2; QVAA: not above 0.2; QNKG: not above 0.2.

As for GITA, the “one-hybrid fitness for binding parS DNA” value was not above 0.2. For YHLM the value was not above 0.2; for YQRH, not above 0.2; for STFL, not above 0.2. For RKSE the value was not above 0.2. Next, PSQM: not above 0.2; HSHL: not above 0.2.

Consider RHLN, for which the “one-hybrid fitness for binding parS DNA” value was found to be 0.376.

Take RHLP: the “one-hybrid fitness for binding parS DNA” value is not above 0.2. For RHLT the value was 0.834. Next, RTLK: not above 0.2; RTLT: 0.936; RTLF: 0.267.

As to TKSI, the “one-hybrid fitness for binding parS DNA” value was not above 0.2. For the variant DEMS, the “one-hybrid fitness for binding parS DNA” value was not above 0.2.

Regarding YRHE, the “one-hybrid fitness for binding parS DNA” value is not above 0.2. Turning to PEDT, the “one-hybrid fitness for binding parS DNA” value was not above 0.2. Next, VYPT: not above 0.2; RCGN: 0.445. For RRGH the value was not above 0.2; for RRGP, not above 0.2. Regarding RRGN, the “one-hybrid fitness for binding parS DNA” value worked out at 0.777. In the case of RRGD, the “one-hybrid fitness for binding parS DNA” value is not above 0.2. For RRGS the value was 0.639. Next, WDVG: not above 0.2; IHRW: not above 0.2; RLRK: not above 0.2. Next, RLDD: not above 0.2; RLYP: not above 0.2.

With RLDG, the “one-hybrid fitness for binding parS DNA” value came to 0.931.

With RLYG, the “one-hybrid fitness for binding parS DNA” value came to 1.03. For RLRG the value was 0.966; for RLDP, not above 0.2; for RLYH, 0.271. For RLNG the value was 1.01; for RLRD, not above 0.2; for RLNQ, not above 0.2. Next, RLNY: 0.495; CISS: not above 0.2; EWYV: not above 0.2. In the case of QRYM, the “one-hybrid fitness for binding parS DNA” value was not above 0.2. Next, QVRQ: not above 0.2; THSV: not above 0.2; AQCS: not above 0.2. For NWKY the value was not above 0.2; for KFYT, not above 0.2. Next, RQMM: 0.33.

Regarding RQMQ, the “one-hybrid fitness for binding parS DNA” value is not above 0.2. For RQMC the value was 0.945. Next, RQMY: 0.474. For RQMD the value was not above 0.2; for RQMS, 0.998; for RQML, not above 0.2. For the variant RQMT, the “one-hybrid fitness for binding parS DNA” value was 0.881. As for RQMH, the “one-hybrid fitness for binding parS DNA” value came to 0.292.

For RQMG, the “one-hybrid fitness for binding parS DNA” value was 0.973.

For the variant RQMP, the “one-hybrid fitness for binding parS DNA” value was not above 0.2. With RQMN, the “one-hybrid fitness for binding parS DNA” value was found to be 0.423. For DRVV the value was not above 0.2; for NSRG, not above 0.2; for SMFV, not above 0.2. For FLVT the value was not above 0.2; for RNLD, not above 0.2. Next, RNWS: 0.705. On to RNIH, for which the “one-hybrid fitness for binding parS DNA” value was not above 0.2.

As to RNWN, the “one-hybrid fitness for binding parS DNA” value was not above 0.2. Next, RNPG: 0.433. Consider RNLS, for which the “one-hybrid fitness for binding parS DNA” value came to 0.895. Next, RNWP: not above 0.2; RNLN: 0.251; RNHH: not above 0.2.

RNHP: the “one-hybrid fitness for binding parS DNA” value is not above 0.2. Next, RNHS: 0.911. For RNIG the value was 0.597; for MDVV, not above 0.2; for QCYT, not above 0.2.

As to GRNR, the “one-hybrid fitness for binding parS DNA” value was not above 0.2. For the variant EQIG, the “one-hybrid fitness for binding parS DNA” value is not above 0.2. On to FSEV, for which the “one-hybrid fitness for binding parS DNA” value was not above 0.2. Next, HKDS: not above 0.2; YPGT: not above 0.2; ADYG: not above 0.2. For CAGL the value was not above 0.2; for RNSP, not above 0.2; for RNGS, 0.873. For RNQP the value was not above 0.2; for RNGP, not above 0.2. Take RNYH: the “one-hybrid fitness for binding parS DNA” value is not above 0.2.

For RNQH, the “one-hybrid fitness for binding parS DNA” value was not above 0.2. In the case of RNGD, the “one-hybrid fitness for binding parS DNA” value is not above 0.2. Next, RNSN: 0.385. Next, RNSS: 0.967; RNPS: 0.478; RNQS: 0.921. As for RNYS, the “one-hybrid fitness for binding parS DNA” value amounted to 0.85.

As to GNAI, the “one-hybrid fitness for binding parS DNA” value is not above 0.2.

For MPRT, the “one-hybrid fitness for binding parS DNA” value was not above 0.2. Next, LHGD: not above 0.2; GSGG: not above 0.2; TQRY: not above 0.2.

As to LATY, the “one-hybrid fitness for binding parS DNA” value was not above 0.2. Next, GQKN: not above 0.2; HRKI: not above 0.2. Regarding RNIS, the “one-hybrid fitness for binding parS DNA” value amounted to 0.65. For RNID the value was not above 0.2; for RNIN, not above 0.2; for RNCN, 0.304. Next, RNRS: 0.961; RNCS: 0.83.

For the variant RNRP, the “one-hybrid fitness for binding parS DNA” value was not above 0.2.

As for RNRN, the “one-hybrid fitness for binding parS DNA” value was 0.371. As for RNCD, the “one-hybrid fitness for binding parS DNA” value is not above 0.2. Next, ELGN: not above 0.2. For PYSK the value was not above 0.2; for NITG, not above 0.2. Consider KRPK, for which the “one-hybrid fitness for binding parS DNA” value is not above 0.2. For EVIR the value was not above 0.2; for FSHN, not above 0.2. Next, RCFI: not above 0.2; IRLE: not above 0.2; PFDT: not above 0.2. RWFA: the “one-hybrid fitness for binding parS DNA” value is 0.298. Next, RNFA: 0.301; RSFA: 0.558; RDFA: not above 0.2. Next, RCFA: 0.589; RPFA: not above 0.2.
